We go through 61 compounds from PubChem BioAssay AID1851 (National Center for Advancing Translational Sciences (NCATS), 2009).

A word on the AC50: it is the concentration giving half of the maximal activity seen.

Hit rate of the full screen: of about 16,000 compounds, about 5,100 (32%) were called active. Not shown: some 25% with an inconclusive outcome. Calls come from the whole dose curve; as a rule, active = well fitted curve in the direction sought with a large enough effect; inconclusive = small, poorly fitted or top-dose-only effect, or effect the other way; inactive = no such curve, though single readings can be large or run the other way. The list shows a part of the results. Some compounds were tested as several samples or in several runs, with calls that do not always agree.
% is set by controls: 0 for no effect and ±100 for the full control effect.

Sequence of Cytochrome P450 3A4 (Homo sapiens) (P08684 whole entry, looked up): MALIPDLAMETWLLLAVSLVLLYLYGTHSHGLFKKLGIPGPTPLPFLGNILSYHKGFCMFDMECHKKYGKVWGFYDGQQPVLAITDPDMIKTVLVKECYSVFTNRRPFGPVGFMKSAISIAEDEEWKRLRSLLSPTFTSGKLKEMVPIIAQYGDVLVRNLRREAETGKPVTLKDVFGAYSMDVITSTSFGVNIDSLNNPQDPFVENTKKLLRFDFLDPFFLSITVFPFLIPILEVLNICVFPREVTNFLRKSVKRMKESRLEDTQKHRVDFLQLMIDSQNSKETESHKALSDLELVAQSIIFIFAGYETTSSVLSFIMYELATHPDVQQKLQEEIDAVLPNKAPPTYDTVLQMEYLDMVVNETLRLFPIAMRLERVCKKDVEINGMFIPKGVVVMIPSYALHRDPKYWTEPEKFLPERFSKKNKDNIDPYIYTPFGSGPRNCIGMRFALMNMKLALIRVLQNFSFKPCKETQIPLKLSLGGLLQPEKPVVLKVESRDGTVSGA

This assay concerns the target Cytochrome P450 3A4 (Homo sapiens) (UniProt P08684). Nature of the assay: Cytochrome panel assay with activity outcomes. The conditions noted are these: recombinant CYP, pro-luciferin dealkylation, luminescence, p450-cyp3a4; series mostly up to 57.1 µM; activity, negative = inhibition: at the top concentration.
`O=P(Nc1ccccc1)(Nc1ccccc1)Oc1cccc(Cl)c1`: the activity, negative = inhibition is -28.2% [at 2.29 µM] (inactive).

Turning to `C1CCc2nnnn2CC1`, the “activity, negative = inhibition” value is -7.33% (inactive).

Regarding `CC(O)(CS(=O)(=O)c1cccc(C(F)(F)F)c1)C(=O)Nc1ccc(C(F)(F)F)cc1` (stereo unspecified), the AC50 is 1.41 µM (active).

`CN(C)CS/C(N)=N/[C@H](O)C(Cl)(Cl)Cl`: the activity, negative = inhibition is -7.61% [at 11.4 µM] (inactive).

Turning to `CCCN1CCC[C@@H]2Cc3nc(N)ncc3C[C@H]21`, the “activity, negative = inhibition” value was -16.7% (inactive).

As for `Cc1c2ccncc2c(C)c2c1[nH]c1ccccc12`, the concentration at half-maximal activity (AC50) was 0.158 µM (active).

For the compound `Cc1cc(Cc2cc(C)c(N)cc2N)c(N)cc1N`, the “activity, negative = inhibition” value was -12.7% [at 11.4 µM] (inactive).

As for `O=C1CC[C@]2(O)[C@H]3Cc4ccc(O)c5c4[C@@]2(CCN3CC2CC2)[C@@H]1O5`, the “activity, negative = inhibition” value was -5.91% [at 25.6 µM] (inactive).

On to `CC(=O)O[C@@H]1CN2CCC1CC2`, for which the “activity, negative = inhibition” value is -14.7% (inactive).

`CC(NCc1ccc(Cl)cc1)C(O)c1ccccc1` (stereo unspecified): the “activity, negative = inhibition” value was -27% (inactive).

With `Cc1[nH]c2ccc(O)cc2c1CCN`, the “activity, negative = inhibition” value is -14.9% (inactive).

On to `COCCn1c(SCc2nc3sc(C(=O)OC)c(C)c3c(=O)[nH]2)nc2ccccc21`, for which the half-maximal activity concentration (AC50) was 3.55 µM (active).

With `COc1cc(OC)c(/C=C2/C(=O)Nc3ccccc32)c(OC)c1`, the AC50 was 2.51 µM (active).

With `COc1ccc(NC(=O)N2CCCC3(CCN(C(=O)Oc4ccccc4)CC3)C2)cc1`, the half-maximal activity concentration (AC50) was 12.6 µM (active).

In the case of `C[C@@]12CC[C@@H]3[C@H](CCC4=CC(=O)CC[C@]43C)[C@@H]1CC[C@@H]2C(=O)COS(=O)(=O)c1ccc(Br)cc1`, the “activity, negative = inhibition” value is 20.5% [at 11.4 µM] (inactive).

Turning to `N[C@H](C(=O)O)c1cc(=O)[nH]o1`, the “activity, negative = inhibition” value is -5.66% (inactive).

Regarding `CN1C(=O)C(C2c3ccccc3C(=O)N2Cc2ccc([N+](=O)[O-])cc2)C(=O)N(C)C1=O` (stereo unspecified), the activity, negative = inhibition is -20.1% [at 11.4 µM] (inactive).

Take `Fc1ccc(CCNCc2ccc(Cl)c(Cl)c2)cc1`: the “activity, negative = inhibition” value was -18.5% [at 2.29 µM] (inactive).

With `C[C@@H](Cc1ccc(OCC(=O)O)cc1)NC[C@H](O)c1cccc(Cl)c1`, the AC50 was 25.1 µM (active) and inactive.

For the compound `N#C/C(=C\c1ccc(O)c(O)c1)C(=O)NCCCNC(=O)/C(C#N)=C/c1ccc(O)c(O)c1`, the concentration at half-maximal activity (AC50) was 2 µM (active).

Turning to `CCn1cc(C(=O)O)c(=O)c2cc3c(cc21)OCO3`, the activity, negative = inhibition was -9.37% [at 25.6 µM] (inactive).

As for `O=C1C=C2C=C[C@H]3C[C@@]2(O1)[C@H]1CCCCN31`, the “activity, negative = inhibition” value is -13.1% [at 25.6 µM] (inactive).

For `O=[As](O)(O)c1ccc2nc3cc([As](=O)(O)O)ccc3nc2c1`, the activity, negative = inhibition is 5.92% [at 11.4 µM] (inactive).

`CCN1C[C@@]2(COC)CC[C@H](O)[C@@]34[C@@H]2C[C@@H]([C@@H]13)[C@]1(O)C[C@@H](OC)C2C[C@H]4[C@H]1[C@H]2OC(C)=O`: the activity, negative = inhibition was 2.48% [at 25.6 µM] (inactive).

As to `OCc1cnc[nH]1`, the “activity, negative = inhibition” value was -11.1% (inactive).

Take `CC[C@H](Oc1ccc(Cl)cc1)C(=O)OC1C[C@H]2CC[C@@H](C1)N2C` (stereo partly specified): the “activity, negative = inhibition” value is -24.5% (inactive).

As to `c1ccc(N2CCC3(CCNCC3)CC2)cc1`, the activity, negative = inhibition result was “inactive”.

For `CC[C@@]1(O)C(=O)OCc2c1cc1n(c2=O)Cc2cc3c(NC(=O)CN)cccc3nc2-1`, the “activity, negative = inhibition” value is 0.232% [at 11.4 µM] (inactive).

Turning to `CCCN1CCc2cc(O)cc3c2[C@H]1Cc1ccc(O)c(O)c1-3`, the “activity, negative = inhibition” value is -22.6% (inactive).

As to `CCNC(=O)[C@@H]1O[C@@H](n2cnc3c(N)ncnc32)[C@@H](O)[C@H]1O`, the “activity, negative = inhibition” value was -2.41% (inactive).

`COc1cc2c(cc1O)C[C@@H]1c3c(cc(O)c(OC)c3-2)CCN1C`: the activity, negative = inhibition was -12.7% [at 11.4 µM] (inactive).

As to `NC(=O)CN1CCCC1=O`, the activity, negative = inhibition entry was “inactive”.

For `O=C(O)[C@@H]1[C@H](C(=O)O)[C@]2(Cl)C(Cl)=C(Cl)[C@@]1(Cl)C2(Cl)Cl`, the activity, negative = inhibition is -9.54% [at 11.4 µM] (inactive).

Turning to `CCC(=O)O[C@@](Cc1ccccc1)(c1ccccc1)[C@@H](C)CN(C)C`, the AC50 was 5.01 µM (active).

For the compound `COc1ccc(CCNc2cc(-c3ccccc3)nc3ncnn23)cc1`, the concentration at half-maximal activity (AC50) was 5.62 µM (active).

For the compound `CN[C@H](Cc1ccccc1)c1cccc(OC)c1O`, the activity, negative = inhibition was -2.26% [at 11.4 µM] (inactive).

As for `NC(N)=NCCC[C@H](N)C(=O)O`, the “activity, negative = inhibition” value was -9.21% (inactive).

For the compound `CCCC[N+]12CCC(CC1)C(C(=O)c1cccs1)C2` (stereo unspecified), the “activity, negative = inhibition” value is -11.1% (inactive).

Turning to `C[C@H](N)[C@@H](O)c1ccccc1`, the activity, negative = inhibition is 0.449% [at 25.6 µM] (inactive).

As for `CC(C)C[C@H]1C(=O)N2CCC[C@@H]2[C@@]2(O)O[C@](NC(=O)[C@@H]3C=C4c5cccc6[nH]cc(c56)C[C@@H]4N(C)C3)(C(C)C)C(=O)N12`, the AC50 is 2 µM (active).

For the compound `NCCc1ccc(S(=O)(=O)O)cc1[N+](=O)[O-]`, the activity, negative = inhibition was -7.4% [at 11.4 µM] (inactive).

`O=C(Oc1ccccc1)N1CCC2(CCCN(C(c3ccccc3)c3ccccc3)C2)CC1`: the “activity, negative = inhibition” value is 4.99% (inactive).

Take `c1ccc2c([C@@H]3CCN(CCN4CCOCC4)C3)c[nH]c2c1`: the “activity, negative = inhibition” value is -4.68% [at 11.4 µM] (inactive).

For the compound `NCCc1c[nH]c2ccc(O)cc12`, the “activity, negative = inhibition” value was -20.5% [at 25.6 µM] (inactive).

Take `C[N+](C)(C)CCCCCCCCCC[N+](C)(C)C`: the “activity, negative = inhibition” value is -7.31% (inactive).

For `CCOC(=O)c1ncn2c1CN(C)C(=O)c1cc(F)ccc1-2`, the “activity, negative = inhibition” value was -3.59% (inactive).

On to `CCNC[C@H](O)c1cccc(O)c1`, for which the “activity, negative = inhibition” value was -7.75% [at 25.6 µM] (inactive).

As for `O=C(c1cc2cc3ccc(Cl)cc3nc2o1)N1CCC2(CC1)OCCO2`, the “activity, negative = inhibition” value was -25.6% (inactive).

On to `NCCc1ccc(O)cc1`, for which the “activity, negative = inhibition” value was -2.1% (inactive).

Regarding `CCCc1cc2c(n1Cc1ccc(C)cc1)C(C)C1CN(C(=O)c3ccccc3)C(C)(C(=O)OC)C21` (stereo unspecified), the concentration at half-maximal activity (AC50) is 3.16 µM (active).

With `CCC1(CCSC(=N)N)C(=O)NC(=O)NC1=O`, the activity, negative = inhibition is -21.7% [at 11.4 µM] (inactive).

For the compound `CN1[C@@H](C[C@@H](O)c2ccccc2)CCC[C@@H]1C[C@H](O)c1ccccc1`, the activity, negative = inhibition was 20.8% [at 25.6 µM] (inactive).

As to `COc1ccc2c(c1O)-c1c(OC)c(OC)cc3c1[C@H](C2)N(C)CC3`, the “activity, negative = inhibition” value was -1.12% [at 25.6 µM] (inactive).

In the case of `CC(=NCc1ccco1)c1c(O)n(-c2ccccc2)c(=O)[nH]c1=O`, the “activity, negative = inhibition” value is 11.3% (inactive).

For `CN(C(=O)Cc1ccc(Cl)c(Cl)c1)[C@@H](CN1CCCC1)c1cccc(OCC(=O)O)c1`, the “activity, negative = inhibition” value is -9.59% (inactive).

Consider `COC(=O)[C@@H]1[C@@H]2C[C@H]3c4[nH]c5cc(OC)ccc5c4CCN3C[C@@H]2C[C@H](OC(=O)/C=C\c2cc(OC)c(OC)c(OC)c2)[C@H]1OC`, for which the activity, negative = inhibition was -25.6% [at 25.6 µM] (inactive).

On to `CC(C)CCn1c(N)c(C(=O)NCc2cccs2)c2nc3ccccc3nc21`, for which the activity, negative = inhibition is -19.7% [at 2.29 µM] (inactive).

On to `O=c1ccc2[nH]cc(C3=CCNCC3)c2[nH]1`, for which the “activity, negative = inhibition” value is -11.9% (inactive).

For `O=C(O)[C@@H](O)[C@@H](O)[C@@H]1[O][Sb][O][C@@H]1CO`, the activity, negative = inhibition was -1.25% [at 11.4 µM] (inactive).

Consider `NCCc1c[nH]c2ccc(OC(=O)C(=O)O)cc12`, for which the activity, negative = inhibition was -35.7% [at 11.4 µM] (inactive).

As for `c1cncc(CNc2cc(-c3ccc4c(c3)OCO4)ncn2)c1`, the AC50 is 0.794 µM (active).
